Data taken from PubChem BioAssay (Tox21).
Several values for one entry are separate records, joined by “and”; a condition that tells them apart may be missing. Equal values may be shown once. Records with an inconclusive call do not appear. Where a call stands in place of a potency, no number is given. Where a structure was tested more than once in an assay, its records may differ in their call. Activity calls are given as the source filed them. Unless noted, calls come from the whole dose curve; as a rule, active = well fitted curve in the direction sought with a large enough effect in the repeat runs; inconclusive = weak or mixed curves; inactive = no such curve, though single readings can be large; an effect the other way counts as inactive or inconclusive.

Tests used:
[1] = A CellTox Green Cytotoxicity Assay to monitor cytotoxicity in HepG2 cells - 0 hour (AID 1224882); note: nearly all actives have a fitted effect of over 35% in size
Outline: (§1)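 Read-out is fluorescence of a cyanine dye excluded from live cells that stains DNA of dead HepG2 cells, with signal proportional to cytotoxicity. Plates were read at 0, 8, 16, 24, 32 and 40 h after compound addition.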

[2] = A CellTox Green Cytotoxicity Assay to monitor cytotoxicity in HepG2 cells - 32 hour (AID 1224883); note: nearly all actives have a fitted effect of over 50% in size; note: potency is the fitted concentration of half-maximal effect
Outline: as §1

[3] = A CellTox Green Cytotoxicity Assay to monitor cytotoxicity in HEK293 cells - 8 hour (AID 1224884); note: nearly all actives have a fitted effect of over 35% in size; note: potency is the fitted concentration of half-maximal effect
Outline: (§2)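 Nonlytic real-time cytotoxicity: HEK293 + CellTox Green reagent plated, 5 h preincubation, pintool compound addition (23 nL in DMSO), 37 C for 40 h, fluorescence measured at successive time points.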

[4] = qHTS RealTime-Glo MT Cell Viability Assay in HepG2 cells - 16 hour (AID 1224885); note: nearly all actives have a fitted effect of over 50% in size
Outline: (§3)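 Compound treatment began 5 h after plating HepG2 cells (600/well) with NanoLuc luciferase and prosubstrate. Plates stayed at 37 C for 40 h; luminescence was captured at six time points, 0 h through 40 h.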

[5] = qHTS RealTime-Glo MT Cell Viability Assay in HEK293 cells - 24 hour (AID 1224886); note: nearly all actives have a fitted effect of over 50% in size; note: potency is the fitted concentration of half-maximal effect
Outline: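 Quantitative high-throughput screen of the Tox21 10K library in HEK293: cells and RealTime-Glo reagents plated together, compound added at 5 h, luminescence monitored through 40 h at 37 C.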

[6] = qHTS RealTime-Glo MT Cell Viability Assay in HEK293 cells - 8 hour (AID 1224887); note: nearly all actives have a fitted effect of over 50% in size; note: potency is the fitted concentration of half-maximal effect
Outline: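 Cells were seeded together with NanoLuc luciferase and a prosubstrate that viable cells reduce to a luciferase substrate. After a 5 h incubation at 37 C/5% CO2, compounds were added and luminescence was measured repeatedly during 40 h of treatment.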

[7] = A CellTox Green Cytotoxicity Assay to monitor cytotoxicity in HEK293 cells - 16 hour (AID 1224888); note: nearly all actives have a fitted effect of over 35% in size
Outline: as §2

[8] = qHTS RealTime-Glo MT Cell Viability Assay in HepG2 cells - 0 hour (AID 1224889); note: nearly all actives have a fitted effect of over 50% in size
Outline: as §3

[9] = A CellTox Green Cytotoxicity Assay to monitor cytotoxicity in HepG2 cells - 8 hour (AID 1224890); note: nearly all actives have a fitted effect of over 45% in size
Outline: as §1

[10] = qHTS assay to identify small molecule antagonists of the estrogen receptor alpha (ER-alpha) signaling pathway using the BG1 cell line in the presence of 0.1 nM 17-beta-estradiol - cell viability counter screen (AID 1259241); note: nearly all actives have a fitted effect of over 40% in size
Outline: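 Cells were plated and left 24 hr, compounds in DMSO were pinned in, 17beta-estradiol was added to 0.1 nM final, and after 22 hr CellTiter-Fluor reagent was added for 30 min before fluorescence was read.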

[11] = qHTS assay to identify small molecule HDAC inhibitors (AID 1259364); note: nearly all actives have a fitted effect of over 45% in size; note: potency is the fitted concentration of half-maximal effect
Outline: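 Luminescence from a cell-permeant luminogenic class I/II HDAC substrate reports endogenous deacetylase activity in intact HCT-116 cells treated with compounds for 2 h.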

[12] = qHTS assay to identify small molecule HDAC inhibitors - cell viability counter screen (AID 1259365)
Outline: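 Counter screen in wild-type HCT-116 cells: compounds dissolved in DMSO are pin-transferred onto overnight-plated cells and left 2hr at 37C. ATP-based CellTiter-Glo luminescence then measures viable cells.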

[13] = qHTS assay to identify small molecule agonists of the sonic hedgehog signaling (Shh) pathway - cell viability counter screen (AID 1259366); note: nearly all actives have a fitted effect of over 50% in size
Outline: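 Cells are plated at 2,000 per well and left 4hr at 37C, 5% CO2 before compound addition. After 23hr of treatment, CellTiter-Fluor reagent is added for 1hr at 37C and fluorescence is measured.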

[14] = qHTS assay to identify small molecule antagonists of the sonic hedgehog signaling (Shh) pathway - cell viability counter screen (AID 1259367); note: nearly all actives have a fitted effect of over 55% in size
Outline: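 After a 4 hr settling period, 3T3 Gli1-Luc cells were treated with DMSO-dissolved chemicals and conditioned medium, kept 24 hr at 37C in 5% CO2, and assayed for viability by CellTiter-Fluor fluorescence following 1 hr reagent incubation.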

[15] = qHTS assay to identify small molecule agonists of the sonic hedgehog signaling (Shh) pathway (AID 1259368; calls by dose curve;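 note: NIH/3T3-derived 3T3Gli1-Luc cells carrying a stable Gli1-driven firefly luciferase reporter; series mostly up to about 92 µM; nearly all actives have a fitted effect of over 15% in size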)
Outline: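 3T3Gli1-Luc (NIH/3T3 clone, stable Gli1-Luc); 4 hr pre-incubation, then cpd in DMSO 24 hr, 37 C/5% CO2; luciferase reagent 30 min RT; luminescence.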

[16] = qHTS assay to identify small molecule antagonists of the androgen receptor (AR) signaling pathway using the MDA cell line in the presence of 0.5 nM R1881 - cell viability counter screen (AID 1259242); note: nearly all actives have a fitted effect of over 45% in size
Outline: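 Counter screen for cytotoxicity run in the same wells as the AR antagonist reporter screen: MDA-kb2 cells were treated 16 hr with test compounds and 0.5 nM R1881, then live-cell protease activity was measured by fluorescence.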

[17] = qHTS assay to identify small molecule phospholipidosis (PLD) inducers (AID 1259344; active = well fitted curve in the direction sought with a large enough effect; an effect the other way counts as inactive or inconclusive)
Outline: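 HepG2 cells grown on collagen I take up LipidTOX Red while exposed to compound for 24 h; after fixation they are imaged at 20x and pit metrics are extracted.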

[18] = molecular target: Estrogen receptor (Homo sapiens) (UniProt P03372); assay: qHTS assay to identify small molecule antagonists of the estrogen receptor alpha (ER-alpha) signaling pathway using the BG1 cell line in the presence of 0.1 nM 17-beta-estradiol (AID 1259244); note: nearly all actives have a fitted effect of over 50% in size
Sequence of Estrogen receptor (Homo sapiens) (P03372 whole entry, looked up): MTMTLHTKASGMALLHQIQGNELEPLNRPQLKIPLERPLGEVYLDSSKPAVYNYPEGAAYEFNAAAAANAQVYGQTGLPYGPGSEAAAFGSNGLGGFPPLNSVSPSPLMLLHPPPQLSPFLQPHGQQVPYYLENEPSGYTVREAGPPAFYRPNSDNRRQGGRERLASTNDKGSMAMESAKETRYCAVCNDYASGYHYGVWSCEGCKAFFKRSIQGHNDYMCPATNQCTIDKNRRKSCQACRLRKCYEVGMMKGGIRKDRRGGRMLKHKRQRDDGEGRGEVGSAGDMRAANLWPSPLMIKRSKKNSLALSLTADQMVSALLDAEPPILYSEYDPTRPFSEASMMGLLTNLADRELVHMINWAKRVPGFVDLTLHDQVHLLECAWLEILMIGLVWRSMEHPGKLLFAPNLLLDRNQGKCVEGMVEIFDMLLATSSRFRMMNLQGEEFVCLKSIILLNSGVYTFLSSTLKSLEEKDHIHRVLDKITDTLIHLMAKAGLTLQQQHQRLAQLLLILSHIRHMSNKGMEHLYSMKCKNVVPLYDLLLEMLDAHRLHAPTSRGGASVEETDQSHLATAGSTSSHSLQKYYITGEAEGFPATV
Outline: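 Cells: VM7Luc4E2, endogenous ER-alpha, 4x ERE-luc stable. Pre-culture 5 d, phenol red-free, charcoal-stripped FBS. Plated 24 h, compound + E2 0.1 nM final, 22 h 37C/5% CO2. Readout ONE-Glo luminescence.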

Structure (SMILES) | Potency [1] | Potency [2] | Potency [3] | Potency [4] | Potency [5] | Potency [6] | Potency [7] | Potency [8] | Potency [9] | Potency [10] | Potency [11] | Potency [12] | Potency [13] | Potency [14] | outcome [15] | Potency [16] | outcome [17] | Potency [18]
CCCCCCn1cc[n+](C)c1 | inactive | inactive | inactive | inactive | 22.2 µM (active) and 14 µM (active) and 17.7 µM (active) | inactive | inactive | inactive | inactive | inactive | inactive | inactive | inactive | inactive | inactive | – | – | –
O=[N+]([O-])O | inactive | inactive | inactive | inactive | inactive | inactive | inactive | inactive | inactive | inactive | inactive | inactive | inactive | inactive | inactive | inactive | – | –
CCCCCCCCCCCC(=O)O | inactive | inactive | inactive | inactive | inactive | inactive | inactive | inactive | inactive | inactive | inactive | inactive | inactive | inactive | inactive | inactive | – | –
CCCCn1cc[n+](C)c1C | inactive | inactive | inactive | inactive | inactive | inactive | inactive | inactive | inactive | inactive | inactive | inactive | inactive | inactive | inactive | inactive | – | –
CCCCCCCCCCn1cc[n+](C)c1 | inactive | 44.1 µM (active) and 54.9 µM (active) | inactive | inactive | 389 nM (active) | inactive and 1.74 µM (active) | inactive | inactive | inactive | inactive | inactive | inactive | inactive | inactive | inactive | inactive | – | –
CCCC[N+]1(C)CCCC1 | inactive | inactive | inactive | inactive | inactive | inactive | inactive | inactive | inactive | inactive | inactive | inactive | inactive | inactive | inactive | inactive | – | –
CCOP(=S)(OCC)Oc1ccc2c(C)c(Cl)c(=O)oc2c1 | inactive | inactive | inactive | inactive | 14 µM (active) and 43.6 µM (active) and inactive | 12.4 µM (active) and 38.9 µM (active) and inactive | inactive | inactive | inactive | inactive | inactive and 11.9 µM (active) | inactive | inactive | inactive | inactive | inactive | inactive | –
C=CCOC(Cn1ccnc1)c1ccc(Cl)cc1Cl (stereo not given) | inactive | 49.1 µM (active) and 54.9 µM (active) | inactive | inactive | 24600 nM (active) | inactive | inactive | inactive | inactive | inactive | inactive | inactive | inactive | inactive | inactive | inactive | inactive | –
CCCCCCCCCCCCOS(=O)(=O)O | inactive | inactive | 48.3 µM (active) and inactive | inactive | inactive | inactive | – | inactive | inactive | inactive | inactive | inactive | inactive | inactive | inactive | inactive | – | –
CCCCCCCCn1cc[n+](C)c1 | inactive | inactive | inactive | inactive | 3.86 µM (active) and 4.41 µM (active) | inactive | inactive | inactive | inactive | inactive | inactive | inactive | inactive | inactive | inactive | – | – | –
CNC | inactive | inactive | inactive | inactive | inactive | inactive | inactive | inactive | inactive | inactive | inactive | inactive | inactive | inactive | inactive | inactive | – | –
O=c1nc(O)n(Cl)c(=O)n1Cl | inactive | inactive | inactive | inactive | inactive | inactive | inactive | inactive | inactive | inactive | inactive | inactive | inactive | inactive | inactive | inactive | – | –
CN(C)[C@@H]1C(=O)C(C(N)=O)=C(O)[C@@]2(O)C(=O)C3=C(O)c4c(O)cccc4[C@@](C)(O)[C@H]3[C@H](O)[C@@H]12 | inactive | inactive | inactive | inactive | inactive | inactive | inactive | inactive | inactive | inactive | inactive | inactive | inactive | inactive | inactive | inactive | inactive | –
O=C(O)c1nc(Cl)ccc1Cl | inactive | inactive | inactive | inactive | inactive | inactive | inactive | inactive | inactive | inactive | inactive | inactive | inactive | inactive | inactive | inactive | – | inactive
